Experimental data from PubChem BioAssay (EPA / NIEHS).
Calls of active or inactive are those of the source. The calls were made as follows: active = hit-call score of the fitted dose curve at least 0.9, where 1 is the maximum; inactive = score below 0.9.

Experiments:
Conditions in all cases: mRNA level, 48 h; actives raise or lower the signal
CYP2E1 (gene 1571) = assay: LTEA_HepaRG_CYP2E1: Life Technologies and Expression Analysis (LTEA) Assay for CYP2E1 using HepaRG (AID 2283485)
Summary of the method: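 Differentiated HepaRG cells were treated in duplicate for 48 h with chemicals in 0.5% DMSO, from 100 uM downward in half-log dilutions. RNA was then analysed by qRT-PCR for CYP2E1 induction or loss.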

CYP4A11 (gene 1579) = assay: LTEA_HepaRG_CYP4A11: Life Technologies and Expression Analysis (LTEA) Assay for CYP4A11 using HepaRG (AID 2283486)
Summary of the method: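 CYP4A11 transcript levels were quantified by TaqMan qRT-PCR after HepaRG human liver cells were treated for 48 hours with test chemicals (top 100 uM, half-log dilutions, 0.5% DMSO). Gain or loss of signal was fitted relative to DMSO.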

[1] = read-out: Cytochrome P450 3A4 (Homo sapiens) (UniProt P08684); assay: LTEA_HepaRG_CYP3A4: Life Technologies and Expression Analysis (LTEA) Assay for CYP3A4 using HepaRG (AID 2283487)
Summary of the method: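 Differentiated HepaRG cells, plated 48 h, then dosed 48 h in serum-free induction medium with 0.5% DMSO, 8 half-log concentrations up to 100 uM, duplicate. CYP3A4 mRNA by qRT-PCR, normalized to ACTB/GAPDH/POLR2A; bidirectional fit versus DMSO.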

[2] = read-out: DNA damage-inducible transcript 3 (DDIT3), DDIT3 (gene 1649); assay: LTEA_HepaRG_DDIT3: Life Technologies and Expression Analysis (LTEA) Assay for DNA damage-inducible transcript 3 (DDIT3) using HepaRG (AID 2283488)
Summary of the method: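 Changes in DDIT3 transcript, in either direction relative to 0.5% DMSO vehicle, were quantified by TaqMan qRT-PCR after 48 h chemical exposure of HepaRG cells at 8 concentrations, maximum 100 uM.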

[3] = read-out: Early growth response protein 1 (EGR1) transcription factor, EGR1 (gene 1958); assay: LTEA_HepaRG_EGR1: Life Technologies and Expression Analysis (LTEA) Assay for Early growth response protein 1 (EGR1) transcription factor using HepaRG (AID 2283490)
Summary of the method: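 Differentiated human HepaRG cells in serum-free induction medium were exposed in duplicate for 48 h to eight concentrations (top 100 uM, half-log steps) in 0.5% DMSO. EGR1 mRNA was quantified by qRT-PCR, normalized to ACTB, GAPDH and POLR2A, and fitted bidirectionally versus DMSO.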

[4] = read-out: Ezrin (EZR), EZR (gene 7430); assay: LTEA_HepaRG_EZR: Life Technologies and Expression Analysis (LTEA) Assay for Ezrin (EZR) using HepaRG (AID 2283491)
Summary of the method: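 EZR transcript levels came from Fluidigm qRT-PCR and were normalized to three housekeeping genes after 48 h chemical exposure of HepaRG cells. Dosing used an 8-point half-log series with a 100 uM top concentration in 0.5% DMSO, tested in duplicate; both directions were fitted versus vehicle.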

[5] = read-out: Cytochrome P450 3A7 (Homo sapiens) (UniProt P24462); assay: LTEA_HepaRG_CYP3A7: Life Technologies and Expression Analysis (LTEA) Assay for CYP3A7 using HepaRG (AID 2283492)
Summary of the method: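 CYP3A7 transcript levels were read by TaqMan qRT-PCR on Fluidigm arrays after 48 h chemical exposure of human HepaRG cells, with housekeeping-gene normalisation. Eight half-log concentrations up to 100 uM in 0.5% DMSO were tested in duplicate.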

CYP3A5 (gene 1577) = assay: LTEA_HepaRG_CYP3A5: Life Technologies and Expression Analysis (LTEA) Assay for CYP3A5 using HepaRG (AID 2283493)
Summary of the method: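 mRNA induction or loss of CYP3A5 assessed in HepaRG after 48 h dosing, 100 uM top concentration, duplicate wells; TaqMan qRT-PCR with ACTB, GAPDH, POLR2A normalization; 0.5% DMSO as negative control.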

[6] = read-out: Fatty Acid-Binding Protein 1 (FABP1), FABP1 (gene 2168); assay: LTEA_HepaRG_FABP1: Life Technologies and Expression Analysis (LTEA) Assay for Fatty Acid-Binding Protein 1 (FABP1) using HepaRG (AID 2283494)
Summary of the method: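 Differentiated human HepaRG cells were exposed in duplicate for 48 h in serum-free induction medium to 8-point half-log concentration series topping at 100 uM in 0.5% DMSO. FABP1 mRNA measured by TaqMan qRT-PCR, normalized to ACTB/GAPDH/POLR2A; bidirectional fit versus DMSO.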

[7] = read-out: Cytochrome P450 7A1 (Homo sapiens) (UniProt P22680); assay: LTEA_HepaRG_CYP7A1: Life Technologies and Expression Analysis (LTEA) Assay for Cytochrome P450 7A1 (CYP7A1) using HepaRG (AID 2283496)
Summary of the method: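 Gene expression endpoint in human HepaRG liver cells treated for 48 h with test chemicals (up to 100 uM, 0.5% DMSO). Values come from bidirectional concentration-response fitting versus DMSO.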

[8] = read-out: Glutathione S-Transferase (GSTA2), GSTA2 (gene 2939); assay: LTEA_HepaRG_GSTA2: Life Technologies and Expression Analysis (LTEA) Assay for Glutathione S-Transferase (GSTA2) using HepaRG (AID 2283497)
Summary of the method: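 Human HepaRG cells, plated 48 h, then exposed in serum-free induction medium for 48 h to eight half-log concentrations up to 100 uM in 0.5% DMSO, duplicate. GSTA2 mRNA by qRT-PCR, normalized to ACTB/GAPDH/POLR2A; bidirectional fit versus DMSO.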

[9] = read-out: Glutamate-cysteine ligase catalytic (GCLC), GCLC (gene 2729); assay: LTEA_HepaRG_GCLC: Life Technologies and Expression Analysis (LTEA) Assay for Glutamate-cysteine ligase catalytic (GCLC) using HepaRG (AID 2283498)
Summary of the method: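 Differentiated human HepaRG cells, plated 48 h then switched to serum-free induction medium, were exposed in duplicate for 48 h to 8 half-log concentrations topping at 100 uM in 0.5% DMSO. GCLC mRNA was quantified by qRT-PCR against ACTB, GAPDH and POLR2A.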

[10] = read-out: growth arrest and DNA damage 45 (GADD45G), GADD45G (gene 10912); assay: LTEA_HepaRG_GADD45G: Life Technologies and Expression Analysis (LTEA) Assay for growth arrest and DNA damage 45 (GADD45G) using HepaRG (AID 2283499)
Summary of the method: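 HepaRG, 48 h exposure, top 100 uM, half-log 8-point series, 0.5% DMSO vehicle, duplicates. Readout: GADD45G transcript by qRT-PCR (Fluidigm array), housekeeping-normalised (ACTB/GAPDH/POLR2A). Bidirectional curve fit vs DMSO baseline.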

[11] = read-out: Glutamate-cysteine ligase regulatory (GCLM), GCLM (gene 2730); assay: LTEA_HepaRG_GCLM: Life Technologies and Expression Analysis (LTEA) Assay for Glutamate-cysteine ligase regulatory (GCLM) using HepaRG (AID 2283500)
Summary of the method: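 Human liver HepaRG cultures receive test chemicals for 48 hours at up to 100 uM in 0.5% DMSO. GCLM expression is measured by qRT-PCR and analysed for increases or decreases against vehicle.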

[12] = read-out: Glutathione S-transferase M3 (GSTM3), GSTM3 (gene 2947); assay: LTEA_HepaRG_GSTM3: Life Technologies and Expression Analysis (LTEA) Assay for Glutathione S-transferase M3 (GSTM3) using HepaRG (AID 2283501)
Summary of the method: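 qRT-PCR read-out of GSTM3 transcript, normalized to three housekeeping genes, from human HepaRG cells after 48 h chemical exposure. Eight-point half-log series, top 100 uM, 0.5% DMSO vehicle; gain or loss fitted relative to DMSO baseline.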

[13] = read-out: Heat shock 70 kDa protein 1 (HSPA1A), gene 3303; assay: LTEA_HepaRG_HSPA1A: Life Technologies and Expression Analysis (LTEA) Assay for Heat shock 70 kDa protein 1 (HSPA1A) using HepaRG (AID 2283502)
Summary of the method: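 HSPA1A induction in human HepaRG liver cells is measured after 48 h of chemical treatment (100 uM maximum, 0.5% DMSO vehicle). Expression comes from qRT-PCR normalized to endogenous controls.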

[14] = read-out: Hypoxia-inducible factor 1-alpha (Homo sapiens) (UniProt Q16665); assay: LTEA_HepaRG_HIF1A: Life Technologies and Expression Analysis (LTEA) Assay for Hypoxia-inducible factor 1 (HIF1A) Trancription factor using HepaRG (AID 2283503)
Summary of the method: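 HepaRG, 48 h exposure, 8-pt half-log series from 100 uM, 0.5% DMSO vehicle, duplicates. Readout: HIF1A transcript by qRT-PCR (Fluidigm array), housekeeping-normalised. Bidirectional curve fit vs DMSO baseline.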

[15] = read-out: 3-Hydroxy-3-Methylglutaryl-CoA Synthase 2 (HMGCS2), HMGCS2 (gene 3158); assay: LTEA_HepaRG_HMGCS2: Life Technologies and Expression Analysis (LTEA) Assay for 3-Hydroxy-3-Methylglutaryl-CoA Synthase 2 (HMGCS2) using HepaRG (AID 2283504)
Summary of the method: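 qRT-PCR read-out of HMGCS2 transcript, normalised to three housekeeping genes, in HepaRG cells after 48 h chemical exposure. Eight-point curves from 100 uM, half-log dilutions, 0.5% DMSO vehicle; gain or loss fitted relative to DMSO baseline.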

[16] = read-out: Pro-epidermal growth factor (Homo sapiens) (UniProt P01133); assay: LTEA_HepaRG_EGF: Life Technologies and Expression Analysis (LTEA) Assay for Epidermal growth factor (EGF) using HepaRG (AID 2283489)
Summary of the method: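 qRT-PCR readout of EGF transcript after 48 h chemical exposure of HepaRG cells; eight concentrations from 100 uM down in half-log steps, duplicate wells, 0.5% DMSO vehicle. Bidirectional curve fitting against DMSO baseline.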

[17] = read-out: Cytochrome P450 4A22 (Homo sapiens) (UniProt Q5TCH4); assay: LTEA_HepaRG_CYP4A22: Life Technologies and Expression Analysis (LTEA) Assay for Cytochrome P450 4A22 (CYP4A22) using HepaRG (AID 2283495)
Summary of the method: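 HepaRG, 48 h post-plating -> serum-free induction medium; dosed 48 h, duplicate, 8 conc. (100 uM top, half-log), 0.5% DMSO. Readout: CYP4A22 mRNA by qRT-PCR, ACTB/GAPDH/POLR2A normalization; gain/loss fit relative to DMSO.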

Measured: outcome

Sequence of Hypoxia-inducible factor 1-alpha (Homo sapiens) (Q16665 whole entry, looked up): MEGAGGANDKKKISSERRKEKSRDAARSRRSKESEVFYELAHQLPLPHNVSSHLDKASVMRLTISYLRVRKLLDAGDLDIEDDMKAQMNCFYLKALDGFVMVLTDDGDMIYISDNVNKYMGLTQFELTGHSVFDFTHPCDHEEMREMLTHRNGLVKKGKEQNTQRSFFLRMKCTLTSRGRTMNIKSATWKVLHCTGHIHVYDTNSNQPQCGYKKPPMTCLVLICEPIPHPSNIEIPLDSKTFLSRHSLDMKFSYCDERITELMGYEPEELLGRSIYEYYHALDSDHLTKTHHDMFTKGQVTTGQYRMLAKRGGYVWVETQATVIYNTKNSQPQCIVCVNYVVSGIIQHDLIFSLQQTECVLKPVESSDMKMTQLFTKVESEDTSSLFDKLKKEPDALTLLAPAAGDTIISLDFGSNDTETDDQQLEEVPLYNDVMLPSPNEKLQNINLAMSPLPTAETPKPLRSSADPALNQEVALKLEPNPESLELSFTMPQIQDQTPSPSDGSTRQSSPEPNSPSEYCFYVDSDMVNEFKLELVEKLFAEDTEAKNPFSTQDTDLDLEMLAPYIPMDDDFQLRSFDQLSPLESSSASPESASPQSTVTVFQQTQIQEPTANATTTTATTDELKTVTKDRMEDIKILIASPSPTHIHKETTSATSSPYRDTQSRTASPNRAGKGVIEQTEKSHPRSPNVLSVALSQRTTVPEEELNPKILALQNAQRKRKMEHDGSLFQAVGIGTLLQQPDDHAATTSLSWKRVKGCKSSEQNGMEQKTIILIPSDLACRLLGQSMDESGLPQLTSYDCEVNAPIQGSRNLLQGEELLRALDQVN
Sequence of Cytochrome P450 3A7 (Homo sapiens) (P24462 whole entry, looked up): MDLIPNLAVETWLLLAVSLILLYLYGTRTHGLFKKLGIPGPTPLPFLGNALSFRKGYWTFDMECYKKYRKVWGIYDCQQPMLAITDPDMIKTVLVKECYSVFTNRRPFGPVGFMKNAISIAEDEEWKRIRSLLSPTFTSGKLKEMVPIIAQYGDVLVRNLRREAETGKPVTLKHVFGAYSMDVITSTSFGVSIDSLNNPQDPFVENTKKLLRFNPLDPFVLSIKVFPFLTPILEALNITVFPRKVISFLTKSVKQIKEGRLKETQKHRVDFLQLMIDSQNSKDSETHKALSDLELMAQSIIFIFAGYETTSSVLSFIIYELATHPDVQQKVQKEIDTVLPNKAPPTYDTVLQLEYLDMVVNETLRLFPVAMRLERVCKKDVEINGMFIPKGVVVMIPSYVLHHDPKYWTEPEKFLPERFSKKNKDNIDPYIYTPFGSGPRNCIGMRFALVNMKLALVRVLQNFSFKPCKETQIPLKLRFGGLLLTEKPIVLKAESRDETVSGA
Sequence of Cytochrome P450 3A4 (Homo sapiens) (P08684 whole entry, looked up): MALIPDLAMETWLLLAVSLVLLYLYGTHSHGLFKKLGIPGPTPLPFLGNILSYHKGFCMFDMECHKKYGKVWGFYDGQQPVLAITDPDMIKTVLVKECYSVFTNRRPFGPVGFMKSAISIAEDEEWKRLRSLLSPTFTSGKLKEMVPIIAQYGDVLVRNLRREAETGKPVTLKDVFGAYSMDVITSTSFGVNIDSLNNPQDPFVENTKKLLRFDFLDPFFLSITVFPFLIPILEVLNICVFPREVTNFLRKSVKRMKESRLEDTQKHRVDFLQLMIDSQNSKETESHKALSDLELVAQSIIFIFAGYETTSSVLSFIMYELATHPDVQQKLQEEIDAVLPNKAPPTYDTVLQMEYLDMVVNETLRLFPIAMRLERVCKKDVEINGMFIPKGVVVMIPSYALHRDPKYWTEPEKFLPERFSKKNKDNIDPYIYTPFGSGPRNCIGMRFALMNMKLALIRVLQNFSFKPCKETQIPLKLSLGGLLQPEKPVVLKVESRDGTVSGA

C[C@]12C=CC(=O)C=C1CC[C@H]1[C@@H]3C[C@@H](O)[C@](O)(C(=O)CO)[C@@]3(C)C[C@H](O)[C@@]12F
inactive: CYP2E1 (gene 1571) | CYP4A11 (gene 1579) | [1] | [2] | [3] | [4] | [5] | CYP3A5 (gene 1577) | [6] | [7] | [8] | [9] | [10] | [11] | [12] | [13] | [14] | [15]

CC(C)CCCCCCOC(=O)C1CCCCC1C(=O)OCCCCCCC(C)C (stereo not drawn)
inactive: CYP2E1 (gene 1571) | CYP4A11 (gene 1579) | [1] | [2] | [16] | [3] | [4] | [5] | CYP3A5 (gene 1577) | [6] | [17] | [7] | [8] | [9] | [10] | [13] | [14] | [15]

OC[C@H]1O[C@@H]2O[C@H]3[C@H](O)[C@@H](O)[C@@H](O[C@H]4[C@H](O)[C@@H](O)[C@@H](O[C@H]5[C@H](O)[C@@H](O)[C@@H](O[C@H]6[C@H](O)[C@@H](O)[C@@H](O[C@H]7[C@H](O)[C@@H](O)[C@@H](O[C@H]1[C@H](O)[C@H]2O)O[C@@H]7CO)O[C@@H]6CO)O[C@@H]5CO)O[C@@H]4CO)O[C@@H]3CO
inactive: CYP2E1 (gene 1571) | CYP4A11 (gene 1579) | [2] | [16] | [3] | [4] | [5] | CYP3A5 (gene 1577) | [6] | [17] | [7] | [8] | [9] | [10] | [11] | [13] | [14] | [15]

Cn1cc[nH]c1=S
inactive: CYP2E1 (gene 1571) | CYP4A11 (gene 1579) | [2] | [16] | [3] | [4] | [6] | [17] | [7] | [8] | [9] | [10] | [13] | [15]
